Screening data from PubChem.
HT1080NT lethal: kills 2HG-producing HT-1080-NT fibrosarcoma cells. HT-1080-NT fibrosarcoma viability, CellTiter-Glo ATP luminescence, 48 h. 1.6% of 360,000 active. Potency, µM (series often up to 46.1 µM), for the others: at the top dose activity, negative = less viability, most hits filed as cytotoxic;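 note: NT is the 2HG producing partner of a matched IDH1 knockdown line; 0% = DMSO-treated cells and -100% = media-only wells without cells; nearly all actives have a fitted effect of over 55% in size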
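HT-1080-NT; 750 cells/well; 5% FBS RPMI; 48 h compound, 37 degrees C; CellTiter-Glo luminescence; curve fitting and curve-class assignment.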
HT1080 IDH1KD tx: HT-1080 IDH1 knockdown cell toxicity (counter line); HT-1080 IDH1 knockdown viability, ATP luminescence, 48 h; Potency, µM (doses to about 46.1 µM), without a hit: top-dose activity, negative = toxicity, most hits filed as cytotoxic; 2% of 360,000 active;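 note: 0% = DMSO wells and -100% = cell-free medium wells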
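In this qHTS, HT-1080 cells depleted of IDH1 are exposed for 48 h at 37 °C to compound titrations. Toxicity is scored from CellTiter-Glo luminescence, with DMSO as full viability and medium alone as none.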
KB-3-1 cytotox: KB-3-1 parental cell cytotoxicity; KB-3-1 viability, CellTiter-Glo ATP luminescence, 72 h; Potency, µM (doses to about 46.1 µM), usual class: cytotoxic; 1.4% of 400,000 active; AID 1347075; note: % is set by controls: 0 for no effect and ±100 for the full control effect; nearly all actives have a fitted effect of over 60% in size
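Multi-concentration cytotoxicity screen in KB-3-1 cells grown in DMEM lacking phenol red with 10% FBS. After 72 h at 37 °C with compound, ATP-dependent luminescence was recorded.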
SW480 rereplic: DNA re-replication induction in SW480 cells | Potency, µM (doses to about 46.1 µM), inactives show top-dose re-replication activation, most hits filed as activators | 1.8% of 340,000 active | SW480 DNA re-replication, Hoechst DNA content imaging, 48 h; note: % of control where 0% means no effect; nearly all actives have a fitted effect of over 55% in size
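Per well, 250 cells were exposed to pinned compound for 48 hr. Nuclear DNA was visualised with Hoechst (40 min, 37 C) and total object intensity recorded by fluorescence scanning.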
MCF10A rerep: inducers of DNA re-replication in MCF 10A breast cells; MCF 10A DNA re-replication, Hoechst nuclear intensity, 48 h; Potency, µM (doses to about 46.1 µM), without a hit: top-dose activity, positive = re-replication, actives largely listed as activators; 2.9% of 350,000 active; AID 624296; note: % of control where 0% means no effect; nearly all actives have a fitted effect of over 50% in size
KB-V1 cytotox: KB-V1 MDR subline cytotoxicity. Potency, µM (series often up to 46.1 µM), most hits filed as cytotoxic. 3.4% of 400,000 active. KB-V1 MDR cells viability, CellTiter-Glo, 72 h; note: % is set by controls: 0 for no effect and ±100 for the full control effect; nearly all actives have a fitted effect of over 60% in size
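KB-V1 MDR subline cells in DMEM (phenol-red free, 10% FBS) exposed to compounds in qHTS concentration series for 72 h at 37 degrees C. Viability read by CellTiter-Glo luminescence; concentration-effect curves fitted after normalization and correction.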
An asterisk follows results filed as active; [ ] = dose if it differs, or a comment. The list is not random: actives were taken first. Their share in the collection is about 7.9%. Calls come from the whole dose curve; as a rule, active = well fitted curve in the direction sought with a large enough effect; inconclusive = small, poorly fitted or top-dose-only effect, or another doubt; inactive = no such curve, though single readings can be large; an effect the other way counts as inactive or inconclusive. Potency is the fitted concentration of half-maximal effect.

CCOC(=O)c1sc(Nc2nc3ccc(OC)cc3s2)cc1C was read as HT1080NT lethal inconclusive, HT1080 IDH1KD tx inconclusive, KB-3-1 cytotox inactive, SW480 rereplic inconclusive, MCF10A rerep 18.4µM* and KB-V1 cytotox inactive.
For O=C(COC(=O)c1ccc[n+]([O-])c1)Nc1ccc([N+](=O)[O-])cc1C(F)(F)F the results were HT1080NT lethal -0.8%, HT1080 IDH1KD tx -2.9%, KB-3-1 cytotox inactive, SW480 rereplic inconclusive, MCF10A rerep 0.1% and KB-V1 cytotox inactive.
For CC(=O)NC[C@@H]1CN(c2ccc(N3CCOCC3)c(F)c2)C(=O)O1 the results were SW480 rereplic -7.7% and MCF10A rerep -0.2%.
CC(=O)c1cccc(NC(=O)CSc2nc(N3CCCCC3)nc(N3CCCCC3)n2)c1 was read as HT1080NT lethal -4.1%, HT1080 IDH1KD tx 27.4%, KB-3-1 cytotox inactive, SW480 rereplic 2.24µM*, MCF10A rerep 4.7% and KB-V1 cytotox inactive.
O=C(CN1CCC(n2nnc3cc(F)ccc32)CC1)N1CCc2ccccc2C1 was read as HT1080NT lethal -30.0%, HT1080 IDH1KD tx inconclusive, KB-3-1 cytotox inactive, SW480 rereplic inconclusive, MCF10A rerep 5.17µM* and KB-V1 cytotox inconclusive.
For Cc1ccc(S(=O)(=O)c2nc(-c3ccc(F)cc3)oc2SCC(=O)NCC2CCCO2)cc1 (configuration not stated) the results were HT1080NT lethal 7.2%, HT1080 IDH1KD tx 0.2%, KB-3-1 cytotox inactive, SW480 rereplic -0.1%, MCF10A rerep inconclusive and KB-V1 cytotox 1.84µM*.
`COc1ccc(CNc2ncc(-c3cccc([N+](=O)[O-])c3)n2C)c(OC)c1OC` gave HT1080NT lethal inconclusive, HT1080 IDH1KD tx 3.7%, KB-3-1 cytotox inactive, SW480 rereplic 5.5%, MCF10A rerep -0.7% and KB-V1 cytotox inactive.
For Cc1cccc(NC(=O)CSc2nc(-c3ccccc3)cc(=O)[nH]2)c1C the results were KB-3-1 cytotox inactive and KB-V1 cytotox inconclusive.
Screening O=C(Cc1ccc(F)cc1)Nc1nc(-c2ccc(F)cc2)cs1 returned HT1080NT lethal 6.0%, HT1080 IDH1KD tx 4.9%, KB-3-1 cytotox inactive, SW480 rereplic -6.3%, MCF10A rerep -1.4% and KB-V1 cytotox inactive.
Cc1ccc(Cl)cc1N(C)C(=O)Cn1ncc2c([nH]c3ccccc32)c1=O was read as HT1080NT lethal 18.9%, HT1080 IDH1KD tx 9.4%, KB-3-1 cytotox inactive, SW480 rereplic 20.6µM*, MCF10A rerep inconclusive and KB-V1 cytotox inactive.
For COc1ccc(C2CN=NC23CCc2ccccc2C3=O)cc1 (configuration not stated) the results were HT1080NT lethal inconclusive, HT1080 IDH1KD tx 16.4µM*, KB-3-1 cytotox inconclusive, SW480 rereplic 49.6%, MCF10A rerep inconclusive and KB-V1 cytotox inconclusive.
OC[C@H]1O[C@@H](c2nc(-c3ccccc3Br)no2)[C@H](O)[C@@H]1O was read as HT1080NT lethal 10.3µM*, HT1080 IDH1KD tx 14.6µM*, KB-3-1 cytotox 7.31µM* and KB-V1 cytotox inconclusive.
Screening Cc1ccc(N2CC(NC(=O)N3CCN(C(=O)c4ccco4)CC3)CC2=O)cc1 (configuration not stated) returned HT1080NT lethal 0.6%, HT1080 IDH1KD tx 12.7%, KB-3-1 cytotox inactive, SW480 rereplic 5.0%, MCF10A rerep 4.7% and KB-V1 cytotox inactive.
`COc1ccc(NC(=O)CCNS(=O)(=O)c2ccc(Cl)c([N+](=O)[O-])c2)cc1S(N)(=O)=O` gave HT1080NT lethal -2.4%, HT1080 IDH1KD tx -4.5%, KB-3-1 cytotox inactive, SW480 rereplic -3.0%, MCF10A rerep 8.4% and KB-V1 cytotox inactive.
For CC(=O)c1sc(NC(=O)C2(F)C(F)(F)C(F)(F)C(F)(F)C(F)(F)C2(F)F)nc1C the results were HT1080NT lethal 7.08µM*, HT1080 IDH1KD tx 7.08µM*, KB-3-1 cytotox inconclusive, SW480 rereplic 0.4%, MCF10A rerep 9.2µM* and KB-V1 cytotox 7.31µM*.
Screening O=C/C(=C\Nc1ccccn1)c1nc2cc(Cl)ccc2o1 returned HT1080NT lethal -18.2%, HT1080 IDH1KD tx -12.5%, KB-3-1 cytotox inactive, SW480 rereplic 2.4%, MCF10A rerep 15.8µM* and KB-V1 cytotox inactive.
O=C(/C=C/c1cn(-c2ccccc2)nc1-c1cccnc1)N1CCCC1 was read as HT1080NT lethal 3.9%, HT1080 IDH1KD tx -13.5%, KB-3-1 cytotox inactive, SW480 rereplic -1.8%, MCF10A rerep -1.2% and KB-V1 cytotox inactive.
O=C(CSc1nnc(C2CC2)n1C1CC1)N1CCN(c2ccc(O)cc2)CC1 was read as HT1080NT lethal -22.3%, HT1080 IDH1KD tx -15.4%, KB-3-1 cytotox inactive and KB-V1 cytotox inactive.
CC1CCN(c2ccc(NC(=S)NC(=O)c3ccc(-c4cccc([N+](=O)[O-])c4)o3)cc2)CC1 was read as HT1080NT lethal inconclusive, HT1080 IDH1KD tx 6.31µM*, KB-3-1 cytotox inactive, SW480 rereplic inconclusive, MCF10A rerep 19.2% and KB-V1 cytotox inactive.
For COc1cccc(-c2ncc3ccccc3c2COC(=O)CCCC(=O)O)c1 the results were HT1080NT lethal 0.7%, HT1080 IDH1KD tx -6.5%, KB-3-1 cytotox inactive, SW480 rereplic 14.5%[9.22 µM], MCF10A rerep 1.0% and KB-V1 cytotox inactive.
For O=C(c1cc(C2CC2)nn1-c1ccccc1)N1CCN(S(=O)(=O)c2ccccc2)CC1 the results were HT1080NT lethal -1.6%, HT1080 IDH1KD tx -10.7%, KB-3-1 cytotox inactive, SW480 rereplic inconclusive, MCF10A rerep -2.1% and KB-V1 cytotox inactive.
`CC(Sc1nnnn1-c1ccc(Cl)cc1)C(=O)NCC(=O)Nc1ccc(F)c(F)c1F` (configuration not stated) gave HT1080NT lethal 2.9%, HT1080 IDH1KD tx -11.7%, KB-3-1 cytotox inactive, SW480 rereplic 1.5%, MCF10A rerep 13.6% and KB-V1 cytotox 16.4µM*.
For Cc1ccc(N2CCC3CC2c2cc(-c4ccc(C(F)(F)F)cc4)ccc23)cc1 (configuration not stated) the results were HT1080NT lethal 0.0%, HT1080 IDH1KD tx 3.7%, KB-3-1 cytotox inactive and KB-V1 cytotox inactive.
`CCc1nnc(NC(=O)CSc2nc3c([nH]c4ccccc43)c(=O)n2-c2ccc(OC)cc2)s1` gave KB-3-1 cytotox inactive and KB-V1 cytotox inconclusive.
Screening CC(=O)N/N=C/c1c(C)[nH]n(-c2ccccc2)c1=O returned HT1080NT lethal -17.5%, HT1080 IDH1KD tx -20.6%, KB-3-1 cytotox inactive, SW480 rereplic 25.6%, MCF10A rerep -7.9% and KB-V1 cytotox inconclusive.
`O=C(NCc1ccc2c(c1)OCO2)C(=O)NCC1OCCCN1S(=O)(=O)c1ccc(F)cc1` (configuration not stated) gave HT1080NT lethal 27.4%, HT1080 IDH1KD tx -2.7%, KB-3-1 cytotox inactive, SW480 rereplic -7.1%, MCF10A rerep 5.1% and KB-V1 cytotox inactive.
`c1ccc2nc3c(cc2c1)CCCC3` gave KB-3-1 cytotox inactive and KB-V1 cytotox inconclusive.
Screening Cc1cc(C)n2nc(SCc3nnc(SCc4ccccc4)s3)nc2n1 returned HT1080NT lethal 0.4%, HT1080 IDH1KD tx -7.7%, KB-3-1 cytotox inactive, SW480 rereplic -1.0%, MCF10A rerep -0.8% and KB-V1 cytotox 13µM*.
